Screening data as filed in PubChem BioAssay.
Giardia killer – Giardia lamblia killing; Giardia lamblia trophozoite viability; activity change, % at 7.66 µM, hits read low; 340,000 tested, 0.15% active; AID 540267; in the data active = activity change below about -80%; inconclusive = between about -30% and that limit;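 also: parasites exposed to compound for two days anaerobically before the ATP read; % is scaled to controls: 0 for no effect and ±100 for the full control effect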
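Each well holds 100 Giardia trophozoites and compound. After two days (48 hrs) at 37 deg C in anaerobic conditions, ATP is quantified by luminescence.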
Integrin act MD – activates integrin-mediated alleviation for muscular dystrophy. alpha7betagal myoblasts, beta-gal FDG fluorescence, 48 h. Potency, µM (series often up to 38.3 µM), without a hit: top-dose activation, most hits filed as activators. 350,000 tested, 0.064% active. AID 624291;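 also: potency is read from the fitted curve at half-maximal effect; 100% = response of the positive control SU9516; nearly all actives have a fitted effect of over 60% in size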
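Alpha7betagal+/- myoblasts (passage 13) were plated 16-24 hr, then exposed to compounds (1:260 dilution of DMSO stock) for 48 hours at 37C. After MPER lysis, β-galactosidase reporter activity was read as FDG fluorescence (ex 480/em 540) after 30 minutes.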
ERG Ets-DNA blk – inhibitors of human ERG Ets domain-DNA interaction. Potency, µM (highest dose often 76.9 µM), without a hit: at the top dose FP activity, negative = inhibition, most hits filed as inhibitors. fluorescence polarization, His-ERG Ets domain / labelled DNA. 370,000 tested, 0.028% active; active = well fitted inhibition curve with a large enough effect in the polarisation, with a control signal flat; inconclusive = small, poorly fitted or top-dose-only effect, or effect the other way, or a change in a side signal; inactive = no such curve, though single readings can be large or run the other way; the % refers to the polarisation;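 also: polarization taken with two DNA probes labelled with fluorescein and Texas red; potency is read from the fitted curve at half-maximal effect; % of control where 0% means no effect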
Target sequence (P11308 whole entry, looked up, the tested form may be a part): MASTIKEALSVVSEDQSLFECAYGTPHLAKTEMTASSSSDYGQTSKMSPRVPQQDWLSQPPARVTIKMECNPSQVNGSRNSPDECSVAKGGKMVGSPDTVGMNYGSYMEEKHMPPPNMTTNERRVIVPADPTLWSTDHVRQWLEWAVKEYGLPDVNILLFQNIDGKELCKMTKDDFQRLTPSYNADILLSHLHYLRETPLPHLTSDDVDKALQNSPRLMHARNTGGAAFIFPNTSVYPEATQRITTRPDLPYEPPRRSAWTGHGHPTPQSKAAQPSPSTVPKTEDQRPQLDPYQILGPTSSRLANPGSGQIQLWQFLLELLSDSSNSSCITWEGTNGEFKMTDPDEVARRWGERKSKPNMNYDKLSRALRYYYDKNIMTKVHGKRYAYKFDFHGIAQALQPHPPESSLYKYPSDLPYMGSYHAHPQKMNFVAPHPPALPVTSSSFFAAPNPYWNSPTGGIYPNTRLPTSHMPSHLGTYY
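His-tagged ERG Ets domain (1 uM in the protein solution; 300mM KCl, 50mM Tris-HCl, 1mM EDTA, 1mM DTT, pH 7.5) received compound, then a probe mix of 5 nM fluorescein-DNA and 100nM Texas-615-DNA. Fluorescence polarization was read for both dyes.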
Gal4-VP16 FLuc – inhibits Gal4-VP16 luciferase reporter, ROR gamma counter-screen. AID 2546. Drosophila S2 Gal4-VP16 UAS-luciferase, luminescence, 20 h. 310,000 tested, 3.5% active. Potency, µM (titrated, usually from 53.6 µM), without a hit: at the top dose activity, negative = inhibition, usual class: inhibitors;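 also: Gal4-VP16 expression switched on by copper sulfate through the metallothionein promoter; potency is read from the fitted curve at half-maximal effect; % is scaled to controls: 0 for no effect and ±100 for the full control effect; nearly all actives have a fitted effect of over 50% in size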
RORg inh – blocks mouse ROR gamma transcriptional activity; P51450; Drosophila S2 Gal4-RORgamma UAS-luciferase reporter, 20 h; Potency, µM (highest dose often 53.6 µM), without a hit: at the top dose activity change, negative = inhibition, hits mostly inhibitors; 310,000 tested, 5.4% active; also: potency is read from the fitted curve at half-maximal effect; % is scaled to controls: 0 for no effect and ±100 for the full control effect; nearly all actives have a fitted effect of over 60% in size
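Compounds are pin-transferred onto Drosophila Schneider cells expressing a copper-inducible Gal4–ROR gamma transactivation domain fusion. After 1 hr, copper sulfate is added to 700 uM final; luciferase is read 20 hr later.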
Active calls of the source: *; u = inconclusive; x = no result shown; ! = a repeat was not active; [ ] = dose if it differs, or a comment. Shown is part of a subset that was picked to be rich in hits. Unless noted, calls follow the shape of the dose curve; as a rule, active = well fitted curve in the direction sought with a large enough effect; inconclusive = small, poorly fitted or top-dose-only effect, or another doubt; inactive = no such curve, though single readings can be large; an effect the other way counts as inactive or inconclusive.

SMILES	Giardia killer	Integrin act MD	ERG Ets-DNA blk	Gal4-VP16 FLuc	RORg inh
Cc1ccc(C(=O)N/C(=C\c2ccco2)C(=O)NCCN2CCOCC2)cc1	13	-13%	5%	-13%	-1%
CCNC(=S)N/N=C/c1ccc(OCCOc2ccccc2C)cc1	1	22%	6%	10µM*	4.5µM*
O=C(Nc1nnc(-c2ccccc2Cl)o1)c1ccc(S(=O)(=O)N2CCCCCC2)cc1	-5	-33%	4%	0.4µM*	0.45µM*
COc1cc(/C=N/NC(=O)c2ccc(Cl)cc2)ccc1OCC(=O)N1CC(C)OC(C)C1 (centres undefined)	-2	-449%	5%	-1%	17%
CC(=O)Nc1ccc(SCC(=O)c2cc(C)n(Cc3cccs3)c2C)cc1	0	-18%	2%	u	-1%
Cn1c(NC(=O)c2ccc(Br)o2)cc(=O)n(C)c1=O	-9	-12%	-8%	3%	13µM*
O=c1nccc(N/N=C/c2ccccc2O)[nH]1	-12	-57%	4%	7.1µM*	3.5µM*
O=C(NC(=S)Nc1ccc(Cl)cn1)C(c1ccccc1)c1ccccc1	-11	-1%	11%	4µM*	4µM*
COCC(=O)N(CCc1ccc(OC)c(OC)c1)Cc1cc2cc(C)ccc2nc1Cl	1	-35%	0%	-3%[10 µM]	0%
CCc1ccc2oc(-c3cc(NC(=O)c4cc(OC)c(OC)c(OC)c4)ccc3O)nc2c1	x	x	-1%	x	x
CC(C)c1ccc(O)c(NC(=S)NC(=O)CCc2ccccc2)c1	8	-18%	2%	-30%	13µM*
CC1CCCN(c2ccc3nc4ccccc4c(=O)n3n2)C1 (centres undefined)	u	-19%	-1%	4.5µM*	8.9µM*
N#Cc1ccc(OCC(=O)N/N=C2/CC(c3ccccc3)Oc3ccccc32)cc1 (centres undefined)	6	-11%	0%	11µM*	11µM*
O=[N+]([O-])c1ccc(-c2cn(-c3ccccc3)c(=S)[nH]2)cc1	-5	6%	-8%	u	u
NS(=O)(=O)c1ccc(NC(=S)NCc2ccccc2)cc1	2	-12%	-2%	6%	13%
Cc1nc(SCc2nc3ccccc3[nH]2)c2oc3ccc(Br)cc3c2n1	19	x	x	x	x
CCCCC(=O)OCC(=O)Nc1ccc(SC(F)F)cc1	11	-11%	1%	-11%	14%
O=C(c1ccc2c(c1)OCO2)N1CCc2ccccc21	-3	4%	6%	u	23%
CCOc1ccccc1NC(=S)N1CCCc2ccccc21	-2	-13%	0%	-5%	3%
CCCCC1CCC(C(=O)N(CCOC)c2c(N)n(CC(C)C)c(=O)[nH]c2=O)CC1 (centres undefined)	-7	9%	2%	x	x
CC1=C(C)C(=O)C(C(CCCCCC(=O)O)c2ccccc2)=C(C)C1=O (centres undefined)	x	x	x	-1%	-3%
Cc1cccc(CCNC(=O)CN(c2ccc(C(C)C)cc2)S(=O)(=O)c2c(C)nn(C)c2C)c1	x	x	1%	x	x
Cc1ccsc1C(=O)N1CCC(CO)(Cc2ccccc2)CC1	-2	-8%	8%	u	10µM*
CC1(C)C2CC=C(/C=N/n3cnnc3)C1C2 (centres undefined)	-16	-6%	-4%	-4%	-5%
Cc1ccsc1/C=N/n1c(-c2cc(-c3ccccc3)n[nH]2)n[nH]c1=S	3	34%	16%	u	2.8µM*
SMILES	Giardia killer	Integrin act MD	ERG Ets-DNA blk	Gal4-VP16 FLuc	RORg inh
S=c1[nH]nc(-c2ccc3ccccc3n2)n1-c1ccc(Cl)cc1	9	14%	6%	1.4µM*	1.1µM*
O=C(CSc1cn(CC(=O)N2CCCCC2)c2ccccc12)Nc1ccccc1F	x	x	8%	x	x
CC(=O)/C=C/n1c(=S)oc2ccccc21	-6	u	12%	3.2µM*	2.8µM*
CCOc1cc(NC(=S)NCCOC)c(OCC)cc1NC(=O)c1cccs1	2	6%	1%	u	14µM*
COc1ccc(CNC(=O)C2(CC3CC(c4ccccc4)=NO3)CCNCC2)cc1 (centres undefined)	9	-9%	0%	x	x
COCCNc1nc(=S)[nH]c2cc(OC)c(OC)cc12	-16	8%	18%	-4%	-19%
CC(C)[C@@H](CO)NC(=O)c1ccc2c3n(nc2c1)-c1ccccc1CO3	u	23%	-5%	u	u
CCN1C(=O)S/C(=C/c2ccc(Sc3nc4ccccc4[nH]3)o2)C1=O	-5	0%	-5%	3.2µM*	5.6µM*
CCOc1ccc(/C=N/NC(=S)Nc2c(C)cccc2C)cc1	-4	-22%	-8%	2µM*	1µM*
COC(=O)c1sc2nc(C)cc(C)c2c1N	13	14%	-10%	-1%	-20%
Cc1ccc(CNc2ccc3c(c2)ncn3C(C)C)cc1	10	0%	5%	-7%	5µM*
COC(=O)c1ccccc1NC(=S)NC(=O)c1cccc2ccccc12	-17	-24%	0%	18µM*	4.5µM*
COc1cccc([C@@H]2Oc3ccc(OC)cc3C(=O)[C@H]2OC(=O)NS(=O)(=O)c2ccc(C)cc2)c1	x	x	x	4%	u
CCN(CC)S(=O)(=O)c1cccc(C(=O)N/N=C(\C)c2ccc(O)cc2O)c1	-3	-9%	-19%	6%	13µM*
S=C(N/N=C/c1ccc2c(c1)OCO2)NC1CC2CCC1C2 (centres undefined)	-1	-20%	-2%	3.2µM*	4.5µM*
O=C(Oc1ccccc1)N1CCN(C(=O)c2ccco2)CC1	13	0%	11%	4%	1%
O=C(NC(=S)Nc1ccc(N2CCOCC2)cc1)c1cccs1	24	7%	3%	u	2.8µM*
CC(C)NC(=O)C1CCN(C2CCN(C(=O)Cc3ccc4c(c3)OCO4)CC2)CC1	4	-7%	6%	-8%	-21%
COc1ccc(NC(=O)c2nc[nH]c2C(=O)NCC(=O)OC(C)(C)C)cc1	-12	-8%	-3%	u	u
O=C(N/N=C/c1ccc2c(c1)OCO2)c1cc(-c2ccccc2)nc2ccccc12	14	19%	15%	u	u
Cn1cccc1-c1cc(C(=O)N/N=C/c2cc(Br)ccc2O)[nH]n1	13	-32%	10%	10µM*	7.1µM*
COC(=O)Cn1c(CCS(=O)(=O)c2ccc(Cl)cc2)nc2ccccc21	6	-22%	1%	4%	3.5µM*
COc1ccc(-n2c(SCC#N)nc3ccccc3c2=O)cc1	-9	-3%	11%	12%	-10%
